Assay outcomes: PubChem, several laboratories
In the library only some 2.2% were active in any assay of this set; here they are far more common.
IEC-6 tox – cytotoxicity in IEC-6 intestinal epithelial cells, primary screen, cytotoxicity control for KLF5 inhibitor project, cell-based, luminescence. IEC-6 cytotoxicity, luminescence viability. inhibition, % at 5 µM. 290,000 compounds, 0.78% hits. AID 1825, 2009; in the data active = inhibition above about 22%;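 note: 0% = plate median of test compound wells and 100% = cytotoxic reference compound wells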
APP 5UTR inh – inhibitors of APP translation via 5'UTR reporter, primary screen, APP 5'UTR luciferase, SH-SY5Y cells; SH-SY5Y APP 5'UTR-luciferase reporter, luminescence; inhibition, % at 2 µM; 190,000 compounds, 0.82% hits; AID 1285, 2008;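 active = inhibition above a set limit, derived from the sample mean plus 3 SD, cut at about 45% in these data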
BaF3 parental – parental Ba/F3 cell viability inhibition, counter-screen for JAK2V617F inhibitor project, murine pro-B, CellTiter-Glo luminescence; CellTiter-Glo ATP luminescence; inhibition, % at 5.6 µM; 220,000 compounds, 1.1% hits; AID 1486, 2009;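 active = inhibition above a per-campaign cutoff, the mean inhibition of all tested compounds plus 3 SD, cut at about 27% in these data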;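 note: 0% = DMSO wells and 100% = JAK Inhibitor I control wells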
Ba/F3 V617F tox – reduced viability of JAK2V617F-dependent Ba/F3 cells, primary screen, JAK2V617F inhibitor project, cell-based, Ba/F3 EpoR-JAK2V617F, luminescence. ATP luminescence. inhibition, % at 5.6 µM. 220,000 compounds, 1.1% hits;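 active = inhibition above the campaign mean plus 3 SD over all tested compounds, cut at about 24% in these data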;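 note: cytokine-independent growth of Ba/F3 cells driven by EpoR plus mutant JAK2; 0% = DMSO-treated cells and 100% = JAK inhibitor I control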
aSyn 5UTR inh – MLPCN primary screen, SNCA 5' untranslated region | AID 1813, 2009 | alpha-synuclein 5'UTR reporter, inhibitor activity | inhibition, % (tested at 7.5 µM) | 300,000 compounds, 0.82% hits; in the data active = inhibition above about 60%;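 note: H4 neuroglioblastoma cells stably carrying SNCA 5'UTR luciferase fusion; 0% = DMSO wells and 100% = positive control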
KLF5 inh – KLF5 expression inhibitors, primary screen, DLD-1 cells, luminescence. inhibition, % at 5 µM. 290,000 compounds, 0.23% hits. DLD-1 KLF5 promoter-luciferase reporter;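 active = inhibition above a per-plate limit of that plate's mean compound inhibition plus 3 SD, cut at about 60% in these data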;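 note: 0% = DMSO wells and 100% = LY294002 at 200 µM; higher means less KLF5 promoter-driven luciferase light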
* = called active by the depositor.

`COc1ccc(C(=O)Nn2c(SCC(=O)NCc3ccco3)nc3ccccc3c2=O)cc1` gave IEC-6 tox 6, APP 5UTR inh -77, BaF3 parental 10, Ba/F3 V617F tox 4, aSyn 5UTR inh 81* and KLF5 inh -80.
O=C(COc1ccccc1F)NC12CC3CC(CC(C3)C1)C2 was read as IEC-6 tox -2, BaF3 parental -2, Ba/F3 V617F tox -3, aSyn 5UTR inh -9 and KLF5 inh -24.
For CC(C)Oc1ccc(C(=O)Nc2nnc(SCC(=O)N3CCOCC3)s2)cc1 the results were IEC-6 tox 3, APP 5UTR inh -88, BaF3 parental 5, Ba/F3 V617F tox -1, aSyn 5UTR inh 98* and KLF5 inh -35.
NCCCn1c(C(=O)c2cc(Cl)c(N)c(Cl)c2)c2ccc([N+](=O)[O-])cc2[n+]1[O-] was read as aSyn 5UTR inh 100*.
For COc1ccc(-c2oc3cc(OC)c(O)c(OC)c3c(=O)c2OC)cc1O the results were IEC-6 tox 10, APP 5UTR inh 14, BaF3 parental 1, Ba/F3 V617F tox 8, aSyn 5UTR inh 65* and KLF5 inh -25.
Screening Cc1nc([N+](=O)[O-])c(Br)n1CC(=O)c1cccc([N+](=O)[O-])c1 returned IEC-6 tox -1, APP 5UTR inh -7, BaF3 parental -5, Ba/F3 V617F tox 1, aSyn 5UTR inh -14 and KLF5 inh -38.
Screening COc1ccc(/C=C(\NC(=O)c2ccc(C)cc2)C(=O)NCCCn2ccnc2)cc1OC returned IEC-6 tox -4, aSyn 5UTR inh -22 and KLF5 inh -5.
`CCC(C)(C)NC(=O)C(c1ccc(F)cc1)N(CCOC)C(=O)CCC(=O)Nc1nccs1` (centres undefined) gave IEC-6 tox 3, aSyn 5UTR inh -13 and KLF5 inh -40.
`COc1ccc2c(c1)O[C@@H](c1cccc(C(F)(F)F)c1)[C@H](O)C2=O` gave IEC-6 tox 8, APP 5UTR inh -2, BaF3 parental 5, Ba/F3 V617F tox 2, aSyn 5UTR inh 62* and KLF5 inh -14.
Screening CCOc1cc(/C=N\NC(=O)c2ccc(NC(=O)C(C)(C)C)cc2)ccc1OC(=O)c1ccc(OC)cc1 returned IEC-6 tox 2, APP 5UTR inh 94*, BaF3 parental 1, Ba/F3 V617F tox -4, aSyn 5UTR inh 12 and KLF5 inh -28.
Screening Cc1ccccc1N/N=C/c1sc(=O)n(Cc2cccc(C(=O)O)c2)c1Cl returned IEC-6 tox -2, BaF3 parental -2, Ba/F3 V617F tox -3, aSyn 5UTR inh 2 and KLF5 inh 19.
`O=C(N/N=C/c1cn(Cc2ccccc2)c2ccccc12)c1cc(O)cc(O)c1` gave IEC-6 tox -4, aSyn 5UTR inh 62* and KLF5 inh -18.
`Cc1cc(O)cc(C)c1NS(=O)(=O)c1ccc2ccccc2c1` gave IEC-6 tox 6, aSyn 5UTR inh 20 and KLF5 inh 7.
Screening Cc1ccc(-c2nn3cnnc3c3ccccc23)cc1C returned IEC-6 tox 14, APP 5UTR inh -31, BaF3 parental 7, Ba/F3 V617F tox 4, aSyn 5UTR inh 64* and KLF5 inh -7.
Screening O=S(=O)(c1ccc(NCc2ccccc2)cc1)N1CCOCC1 returned IEC-6 tox -7, aSyn 5UTR inh 3 and KLF5 inh -15.
For CC1CCCN(c2ncnc3c2cnn3-c2ccc(Cl)cc2)C1 (centres undefined) the results were aSyn 5UTR inh 98*.
`COc1ccc(CNC(=O)COC(=O)CCOc2ccccc2)cc1` gave IEC-6 tox 0, APP 5UTR inh -10, BaF3 parental 5, Ba/F3 V617F tox 2, aSyn 5UTR inh 7 and KLF5 inh -37.
Screening COc1ccc(NC(=O)CCSc2nc(C)cs2)cc1 returned IEC-6 tox 0, aSyn 5UTR inh -55 and KLF5 inh -67.
S=C(c1ccc(-c2ccc(Cl)cc2)o1)N1CCCCC1 was read as IEC-6 tox -4, APP 5UTR inh -184, BaF3 parental 0, Ba/F3 V617F tox -1, aSyn 5UTR inh -150 and KLF5 inh -165.
For Oc1c(N=NC(=S)Nc2ccccc2F)c2ccccc2n1Cc1ccc(Cl)cc1 the results were IEC-6 tox -3, APP 5UTR inh 23, BaF3 parental 6, Ba/F3 V617F tox 1, aSyn 5UTR inh 70* and KLF5 inh -18.
Screening COc1cccc(N2CC(=O)N(c3cccc(OC)c3)CC2=O)c1 returned IEC-6 tox -8, APP 5UTR inh 0, BaF3 parental -1, Ba/F3 V617F tox -1, aSyn 5UTR inh -3 and KLF5 inh -37.
`O=C(O)Cn1ccc2cc(S(=O)(=O)N3CCCCCC3)ccc21` gave IEC-6 tox 1, aSyn 5UTR inh -23 and KLF5 inh -15.
COc1ccccc1-n1cnc2cc(NCc3cccs3)ccc21 was read as IEC-6 tox 82*, APP 5UTR inh 93*, BaF3 parental 73*, Ba/F3 V617F tox 73*, aSyn 5UTR inh inconclusive and KLF5 inh 26.
`COc1ccc2nc(NC(=O)c3cccc(OCc4c(C)noc4C)c3)sc2c1` gave IEC-6 tox 6, APP 5UTR inh 86*, BaF3 parental 3, Ba/F3 V617F tox -1, aSyn 5UTR inh -57 and KLF5 inh -3.
Cc1cccc(NS(=O)(=O)c2cc(C(=O)N3CCCCCC3)ccc2C)c1 was read as IEC-6 tox 0, aSyn 5UTR inh 12 and KLF5 inh -18.
For O=C(CCSc1nc2ccccc2s1)N/N=C/c1c(O)ccc2ccccc12 the results were IEC-6 tox 2, APP 5UTR inh 52*, BaF3 parental 4, Ba/F3 V617F tox 1, aSyn 5UTR inh 66* and KLF5 inh -11.
Screening CC1(C)N=c2ccc([N+](=O)[O-])c(N)c2=[N+]1[O-] returned IEC-6 tox -2, BaF3 parental 63*, Ba/F3 V617F tox 69*, aSyn 5UTR inh 21 and KLF5 inh -12.
CC1(C)N=C(N)NC(Nc2ccc(Br)cc2)=N1 was read as IEC-6 tox 2, APP 5UTR inh -9, BaF3 parental 35*, Ba/F3 V617F tox 9, aSyn 5UTR inh 13 and KLF5 inh -15.
Screening CCCCCn1c(=N)n(CC(O)COc2ccccc2OC)c2ccccc21 (centres undefined) returned IEC-6 tox 8, APP 5UTR inh -1, BaF3 parental 28*, Ba/F3 V617F tox 18, aSyn 5UTR inh 8 and KLF5 inh 11.
